For test [1], the target named is Solute carrier family 12 member 5 (Homo sapiens) (UniProt Q9H2X9). Description: KCC2 modulators in sodium-free buffer, confirmation, cell-based, HEK293 KCC2, thallium flux, secondary assay (AID 1713;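 active = thallium flux slope above the same plate's solvent-only control mean plus 3 SD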). Conditions: FluoZin2 fluorescence, at 10 µM, stronger effect = higher value.
Test [2] in a line: thallium flux modulation in parental HEK cells, confirmation, counter-screen for KCC2 modulator project, cell-based, counterscreen 1 (AID 1716;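 active = thallium flux rate significantly above the same plate's solvent-only control wells, beyond their mean plus 3 SD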). Conditions: HEK293 parental cells, thallium flux FluoZin2, ouabain; at 10 µM; baseline-ratio fluorescence slope, 10–20 s after thallium. A general note: Counterscreens check selectivity or assay interference.
Test [3] deals with Solute carrier family 12 member 5 (Homo sapiens) (UniProt Q9H2X9). Put plainly: KCC2 inhibitors and activators, ouabain retest, confirmation, HEK-KCC2 cells (AID 1717;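 active = thallium flux slope beyond 3 SD from same-plate DMSO control mean in most replicates, usually higher, sometimes lower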;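 note: slope of initial-normalized fluorescence between seconds 10 and 20 after thallium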). Conditions: HEK293-KCC2, thallium flux FluoZin2 fluorescence, at 10 µM, bidirectional: low = inhibitor, high = activator.
The nature of test [4]: native HEK Tl+ uptake effects, second counter-screen – HEK cells, counterscreen 2, counter-screen for KCC2 modulator project, confirmation (AID 1718;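 active = thallium flux slope above the same plate's solvent-control mean plus 3 SD in both duplicate wells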;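 note: run without ouabain in cells lacking the KCC2 cotransporter; slope of fluorescence scaled to its starting value between 10 and 20 s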). The following applies: HEK293 parental, thallium flux FluoZin-2 fluorescence slope; at 10 µM.
The nature of a further test: PubChem AID 1714.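 Note: raw slope of fluorescence over initial fluorescence between 10 and 20 s after thallium.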 The following applies: HEK293-KCC2 + bumetanide/ouabain, thallium flux FluoZin2; at 10 µM; stronger effect = higher value.
Test [5] addresses Solute carrier family 12 member 5 (Homo sapiens) (UniProt Q9H2X9). Description: KCC2 modulators without ouabain present, confirmation, cell-based, HEK293 KCC2, thallium flux, FluoZin2, secondary assay 2 (AID 1715).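 Note: raw slope with 0.1% DMSO as baseline and bumetanide as block control.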 The following applies: HEK293-KCC2, thallium flux FluoZin2 fluorescence; at 10 µM; actives lie on both sides; F/F0 rise rate, 10–20 s post-thallium.
Test [6] is described as follows: inhibitors of TNFa-induced NFkB p65 translocation, primary screen, imaging, HUVEC, MLSMR starter and 10KST1 sets (AID 438;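 active = inhibition above 20% together with a positive visual image hit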;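 note: compound added about 3h40 before a 20 min TNFalpha stimulation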;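 for inhibition: signal is the nuclear over cytoplasmic p65 intensity ratio per well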). The following applies: HUVEC TNFa-induced p65 nuclear translocation; cell count: measured here: nuclei count (cytotoxicity indicator), at 2.08 µM; inhibition: at 2 µM, stronger effect = higher value, 0% TNFa-plus-vehicle, 100% no-TNFa wells.
A short description of test [7]: inhibitors of mutant huntingtin aggregation, primary screen, imaging, exon1htt(103Q)mCFP cells, high-content imaging (AID 483;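 active = visual image review flags a hit and inhibition of aggregation exceeds 20%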;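 note: compound exposure lasted 3 days before fixation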;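 for nuclei count: percent of the per-plate median nuclei count of sample wells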). The following applies: exon1htt(103Q)mCFP cell line, aggregate imaging, at 2 µM; inhibition of aggregation: stronger effect = higher value; nuclei count: measured here: cell count, toxicity.
Test [8] can be described thus: inhibitors of E-selectin induction by TNFa, primary screen, imaging, HUVEC, immunofluorescence, MLSMR starter and 10KST1 sets (AID 487;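 active = visually confirmed hit in the image check and inhibition above 20%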;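 for inhibition: signal is fraction of cell area covered by stained E-selectin grains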;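 for nuclei count: 100% = median nuclei count of all wells on the same plate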). The following applies: HUVEC TNFalpha-induced E-selectin immunofluorescence imaging, at 2 µM; inhibition: stronger effect = higher value; nuclei count: measured here: cell number, toxicity.
Test [9] concerns the target Voltage-gated potassium channel subunit beta-2 (Rattus norvegicus) (UniProt P62483). Description: KvBeta enzyme negative modulators, primary screen, biochemical, NADPH fluorescence (AID 622;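 active = fluorescence slope higher than the sample average by over 3 SD, cut at about -0.22 in these data, passing the limit was not always enough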;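 note: slope of raw intensity against log time taken from 70 to 1610 s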). The following applies: recombinant KvBeta, 4-cyanobenzaldehyde reduction, at 10 µM, stronger effect = higher value.
Test [10] has the same target. Put plainly: KvBeta positive modulators, primary screen, biochemical, NADPH fluorescence (AID 623;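 active = NADPH fluorescence slope more negative than the mean of all samples by about 3 SD, 99.7% confidence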;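 note: fluorescence intensity change per second fitted from 20 to 320 s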). The following applies: Recombinant KvBeta, NADPH fluorescence decrease slope, 10 min; at 10 µM; stronger effect = lower value.
Test [11] deals with Alpha-2C adrenergic receptor (Homo sapiens) (UniProt P18825). Put plainly: modulators of alpha2C/GIRK thallium flux, primary screen, cell-based, HEK293 alpha2C/GIRK1/2 (AID 624;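 active = fluorescence slope after compound addition differing from the mean of all screened samples at 99.7% confidence, in either direction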;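 note: slope of fluorescence ratio to pre-addition baseline per second over 15 to 24 s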). The following applies: thallium flux BTC fluorescence, at 10 µM, actives lie on both sides.
Test [12] in a line: inhibitors of Sendai virus-induced IRF3 signaling, primary screen, TLR/RLR signaling modifier project, cell-based, Sendai virus stimulus, luciferase, 10K MLSCN set (AID 602276;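 active = inhibition at or above 50% at 10 µM; inactive = inhibition below 50%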;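 note: firefly luciferase from ISG56 promoter only with Renilla not read in this screen; 0% = Sendai virus plus DMSO and 100% = medium plus DMSO without virus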). Conditions: HEK293 RL24 IRF3 luciferase reporter, at 10 µM, stronger effect = higher value. A general note: Reporter assays use an easily measured gene product as a stand-in for the process of interest.
Test [13] in a line: inhibitors of poly I:C-induced TLR3 signaling, primary screen, cell-based, poly I:C stimulus, luciferase, 10K MLSCN set (AID 602277;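 active = inhibition of the reporter signal at or above 50%; inactive = inhibition below 50%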). The following applies: HEK293-TLR3 RL24 IRF3 luciferase reporter, at 10 µM, stronger effect = higher value.
The nature of test [14]: DUSP6 inhibitors restoring Erk phosphorylation by chemical complementation, primary imaging in DUSP6-transfected HeLa (AID 609;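 active = compounds giving at least 50% inhibition in the cell-based MKP-3 phosphatase rescue imaging test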;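 for inhibition: phospho-Erk level distribution per well compared with pooled transfected vehicle control wells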). The following applies: HeLa MKP-3 transfected, phospho-Erk imaging KS statistic, at 10 µM, cells stimulated with TPA for 15 min.
The target of test [15] is Dual specificity protein phosphatase 6 (Homo sapiens) (UniProt Q16828). Described as above. The following applies: HeLa MKP-3 transfected, phospho-Erk imaging KS statistic; at 10 µM; stronger effect = higher value; cells stimulated with TPA for 15 min.
The nature of test [16]: inhibitors of larval lipid processing in zebrafish, primary screen, whole organism, PED6 fluorescence, gall bladder and intestine (AID 686;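 active = a full or partial loss of lipid-probe fluorescence in the fish gall bladder, intestine or both, judged by eye; inactive = no fluorescence loss, or compound toxic to the fish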;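 note: larvae 5 to 7 days old with five fish per well; signal comes from phospholipase A2 cleavage of quenched PED6 carried via bile; overnight exposure to compound and PED6 before scoring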). Conditions: Zebrafish larvae PED6 lipid processing, fluorescence scoring; screened at 20 µM (by protocol).
Test [17] can be described thus: inhibitors of Chlamydomonas gravitaxis, primary screen, whole organism, Chlamydomonas reinhardtii, WT vs cilia-less mutant, absorbance, 96-well (AID 463189;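 active = inhibition at or above 50% relative to wild type and mutant plate controls; inactive = inhibition below 50%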;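 note: 0% = wild type cc124 cells in DMSO and 100% = ciliumless bld1 mutant cells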). The following applies: OD600 absorbance, 2 days, at 10 µM, stronger effect = higher value.
The mark [18] stands for this setting: measured here: cell density z-score.
[19] abbreviates: measured here: nuclear c-Myc green intensity z-score.
Where [20] appears, read: measured here: nuclear pErk red intensity z-score, stronger effect = higher value.

Values joined by “and” are separate entries in the source; they are usually repeats but may differ in a detail not shown here. Equal values may be shown once. The list shows a part of the results. Records with an inconclusive call do not appear. Active and inactive are the calls of the source.

Sequence of Voltage-gated potassium channel subunit beta-2 (Rattus norvegicus) (P62483 whole entry, looked up): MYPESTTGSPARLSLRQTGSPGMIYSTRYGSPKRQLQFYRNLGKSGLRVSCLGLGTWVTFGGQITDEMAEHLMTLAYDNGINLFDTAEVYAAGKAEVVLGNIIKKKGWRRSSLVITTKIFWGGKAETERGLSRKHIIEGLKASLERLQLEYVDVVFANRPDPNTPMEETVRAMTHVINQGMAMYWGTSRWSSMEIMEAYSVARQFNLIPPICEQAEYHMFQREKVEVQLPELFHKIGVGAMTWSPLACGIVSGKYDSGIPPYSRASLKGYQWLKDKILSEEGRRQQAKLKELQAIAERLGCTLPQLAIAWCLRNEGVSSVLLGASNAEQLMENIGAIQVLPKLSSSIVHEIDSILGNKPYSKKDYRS
Sequence of Solute carrier family 12 member 5 (Homo sapiens) (Q9H2X9 whole entry, looked up): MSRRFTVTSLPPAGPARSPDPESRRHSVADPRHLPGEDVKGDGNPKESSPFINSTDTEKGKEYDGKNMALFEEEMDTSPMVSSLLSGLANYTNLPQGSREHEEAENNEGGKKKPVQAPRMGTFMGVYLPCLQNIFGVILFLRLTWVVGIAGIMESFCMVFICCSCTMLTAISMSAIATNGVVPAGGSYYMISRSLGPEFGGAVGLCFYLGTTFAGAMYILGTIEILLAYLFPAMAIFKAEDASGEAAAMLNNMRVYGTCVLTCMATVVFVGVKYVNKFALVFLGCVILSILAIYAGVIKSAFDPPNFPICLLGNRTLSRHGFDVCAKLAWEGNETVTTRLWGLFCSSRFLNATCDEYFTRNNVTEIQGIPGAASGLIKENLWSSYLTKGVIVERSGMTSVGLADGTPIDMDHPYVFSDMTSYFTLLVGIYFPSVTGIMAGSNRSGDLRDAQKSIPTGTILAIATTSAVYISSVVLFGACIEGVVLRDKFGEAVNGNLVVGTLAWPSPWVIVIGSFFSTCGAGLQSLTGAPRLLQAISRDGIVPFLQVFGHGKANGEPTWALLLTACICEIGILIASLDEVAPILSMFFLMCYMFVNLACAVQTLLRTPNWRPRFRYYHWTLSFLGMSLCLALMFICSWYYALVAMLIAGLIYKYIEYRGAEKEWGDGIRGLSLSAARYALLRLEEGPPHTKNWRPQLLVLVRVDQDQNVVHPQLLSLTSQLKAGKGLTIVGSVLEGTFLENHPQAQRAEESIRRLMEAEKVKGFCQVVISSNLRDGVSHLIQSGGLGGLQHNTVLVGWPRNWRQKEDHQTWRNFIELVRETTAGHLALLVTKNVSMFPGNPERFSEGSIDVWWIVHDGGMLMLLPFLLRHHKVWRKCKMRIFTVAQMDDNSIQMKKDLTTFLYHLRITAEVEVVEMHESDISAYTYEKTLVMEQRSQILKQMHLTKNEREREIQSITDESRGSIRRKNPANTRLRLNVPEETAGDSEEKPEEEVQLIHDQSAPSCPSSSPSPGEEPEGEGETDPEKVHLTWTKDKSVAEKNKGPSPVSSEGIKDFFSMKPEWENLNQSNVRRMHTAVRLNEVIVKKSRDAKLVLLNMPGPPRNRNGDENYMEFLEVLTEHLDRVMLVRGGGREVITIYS
Sequence of Alpha-2C adrenergic receptor (Homo sapiens) (P18825 whole entry, looked up): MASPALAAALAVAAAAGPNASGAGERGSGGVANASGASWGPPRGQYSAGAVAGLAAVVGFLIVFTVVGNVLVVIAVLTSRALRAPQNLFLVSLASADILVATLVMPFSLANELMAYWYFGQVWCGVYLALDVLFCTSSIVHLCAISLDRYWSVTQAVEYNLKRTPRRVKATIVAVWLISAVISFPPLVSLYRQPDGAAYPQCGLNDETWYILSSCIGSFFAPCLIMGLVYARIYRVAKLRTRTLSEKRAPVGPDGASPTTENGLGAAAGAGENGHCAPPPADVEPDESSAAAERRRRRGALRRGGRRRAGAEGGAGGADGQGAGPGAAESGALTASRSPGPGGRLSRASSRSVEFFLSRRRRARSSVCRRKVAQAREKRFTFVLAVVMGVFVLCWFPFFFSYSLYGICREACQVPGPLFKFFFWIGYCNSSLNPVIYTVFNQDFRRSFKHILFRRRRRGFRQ
Sequence of Dual specificity protein phosphatase 6 (Homo sapiens) (Q16828 whole entry, looked up): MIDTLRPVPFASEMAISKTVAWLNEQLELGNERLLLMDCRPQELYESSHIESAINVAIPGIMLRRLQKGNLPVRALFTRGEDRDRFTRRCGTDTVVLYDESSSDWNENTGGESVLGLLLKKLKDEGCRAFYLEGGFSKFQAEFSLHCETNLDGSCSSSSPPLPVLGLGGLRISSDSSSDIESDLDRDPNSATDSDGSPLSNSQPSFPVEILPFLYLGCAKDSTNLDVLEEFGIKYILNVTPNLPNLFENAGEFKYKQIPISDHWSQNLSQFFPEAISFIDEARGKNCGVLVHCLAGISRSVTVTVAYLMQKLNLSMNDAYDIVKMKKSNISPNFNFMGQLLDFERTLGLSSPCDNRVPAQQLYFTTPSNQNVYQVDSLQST

As to `Cc1ccc(-c2noc(CN3CCN(Cc4ccccc4)CC3)n2)cc1`, the normalised thallium flux (F/F0 slope) in test [1] was 0.0176 (inactive). Also, the thallium flux rate (normalised fluorescence) in test [2] was 0.00768 (inactive). For the same compound, the raw Tl+ flux slope (below DMSO = inhibition, above = activation) in test [3] was 0.0139 (inactive). For the same compound, the thallium flux slope in test [4] is 0.0101 (inactive).

For `N#Cc1c(-c2ccc(Cl)cc2)c2c([nH]c1=S)CCCC2`, the normalized thallium flux was 0.0281 (active) in the test “PubChem AID 1714” and 0.0403 (active) in test [5]. Also, the thallium flux rate (normalised fluorescence) in [2] is 0.0184 (active). Further, the raw Tl+ flux slope (below DMSO = inhibition, above = activation) in test [3] is 0.0302 (active). Besides, the thallium flux slope in [4] is 0.0192 (active).

In the case of `COc1ccc(Cl)cc1S(=O)(=O)Nc1cccc(C(=O)O)c1`, the normalised thallium flux (F/F0 slope) in [1] is 0.00707 (inactive). In addition, the normalized thallium flux in test [5] was 0.0299 (inactive). Also, the thallium flux slope in [4] is 0.0107 (inactive).

With `Cc1sc2ncnc(Sc3nc4ccccc4s3)c2c1C`, the normalised thallium flux (F/F0 slope) in test [1] is 0.0102 (inactive). Further, the normalized thallium flux in test [5] is 0.0292 (inactive). Besides, the thallium flux rate (normalised fluorescence) in test [2] is 0.00801 (inactive). The thallium flux slope in [4] is 0.0107 (inactive).

One may read the inhibition as the relative decrease from the control value, in per cent. Regarding `CCCC(=O)N1c2ccccc2NC2=C(C(=O)CCC2)C1c1ccc(F)cc1` (stereo unspecified), the cell count in [6] was 593. The inhibition in test [6] is -9.6% (inactive); in test [8], -94.4% (inactive); in [12], 8.4% (inactive); in [13] it was 23.4% (inactive). Moreover, in test [7], the inhibition of aggregation is 3.9% (inactive). Also, the nuclei count in [7] stood at 124%; in test [8], 123%. Moreover, the fluorescence slope in [9] is -0.574 (inactive). Also, the NADPH fluorescence slope in test [10] was -1.5e-05 (inactive). For the same compound, the slope in test [11] is 0.0063 (inactive). In addition, in test [1], the normalised thallium flux (F/F0 slope) is 0.0086 (inactive). Besides, the normalized thallium flux in test [5] was 0.0312 (inactive). The thallium flux rate (normalised fluorescence) in test [2] is 0.0072 (inactive). In [3], the raw Tl+ flux slope (below DMSO = inhibition, above = activation) was 0.0212 (inactive).

For `C=CCn1c(=S)[nH]c2nc3c(cc2c1=O)COC(C)(C)C3`, in test [6], the cell count came out at 590. Moreover, the inhibition is -2.3% (inactive) in [6]; -9.4% (inactive) in [8]; 3.66% (inactive) in [15]; -8.98% (inactive) in [17]; 14.5% (inactive) in test [12]; -0.984% (inactive) in test [13]. Also, the inhibition of aggregation in test [7] is 0.9% (inactive). Also, the nuclei count in test [7] turned out to be 109%; in test [8], 134%. Besides, the values for the z-score in test [14] (setting [18]), in [14] (setting [19]) and in test [14] (setting [20]) were 1.01, 0.551 and -1.17, respectively. In addition, in [9], the fluorescence slope is -0.495 (inactive). Also, the NADPH fluorescence slope in test [10] was -0.00014 (inactive). Also, the slope in test [11] was 0.00772 (inactive). Further, the compound was classed as inactive in test [16]. In addition, the normalized thallium flux was 0.0176 (active) in the test “PubChem AID 1714” and 0.0337 (inactive) in test [5]. Moreover, the thallium flux slope in [4] was 0.0123 (inactive).

Regarding `NC(N)=NC(=O)c1nc(Cl)c(N)nc1N`, the cell count in test [6] amounted to 517. Moreover, the inhibition in test [6] is -4.2% (inactive); in test [8] it was -76.7% (inactive); in [15], 30.1% (inactive); in test [17], 4.19% (inactive) and 21.2% (inactive); in test [12], 15.9% (inactive); in [13], 42% (inactive). Also, the inhibition of aggregation in [7] was -1.5% (inactive). Besides, the results for the nuclei count in test [7] and in [8] were 103% and 114%, respectively. The z-score is 2.22 in [14] (setting [18]), -1.45 in test [14] (setting [19]) and -1.51 in test [14] (setting [20]). In addition, in [9], the fluorescence slope is -0.443 (inactive). Besides, in test [10], the NADPH fluorescence slope is -7.2e-05 (inactive). The slope in test [11] is 0.00564 (inactive).

Consider `N#Cc1ccc(C(=O)Nc2nc(-c3cccs3)c(C(=O)C(F)(F)F)s2)cc1`, for which the normalised thallium flux (F/F0 slope) in [1] was 0.00795 (inactive). For the same compound, the normalized thallium flux in [5] is 0.033 (inactive). In [2], the thallium flux rate (normalised fluorescence) was 0.00821 (inactive). In test [3], the raw Tl+ flux slope (below DMSO = inhibition, above = activation) is 0.0191 (inactive).

In the case of `Cc1ccc(C(=O)NC(=S)Nc2ccccc2C)cc1`, the normalized thallium flux in “PubChem AID 1714” is 0.0441 (active); in [5], 0.0421 (active). Also, the thallium flux rate (normalised fluorescence) in test [2] was 0.0432 (active). The raw Tl+ flux slope (below DMSO = inhibition, above = activation) in test [3] is 0.0453 (active). Also, the thallium flux slope in test [4] is 0.0284 (active).
